# Test results: PubChem BioAssay (NCI)
# Compounds without any hit were thinned out: in the full panel of roughly 79,000, 15% have a hit. Values without a mark were called inactive. Active and inactive are the calls of the source. No stated cut-off is given here; in the data, active means growth inhibition above about 70%; inactive means the rest.
# Columns and labels:
# [1] = NCI Yeast Anticancer Drug Screen. Data for the rad52 strain (AID 147);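 further: 0% = growth of vehicle-treated control cultures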; details: S. cerevisiae rad52 mutant growth inhibition, stronger effect = higher value
# Procedure, shortened: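 The repair-mutant yeast strain was incubated with compounds, then growth was read and inhibition derived relative to vehicle.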
# [2] = NCI Yeast Anticancer Drug Screen. Data for the wt1 strain (AID 149);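 further: 0% = growth of vehicle-treated wt1 cultures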; details: S. cerevisiae wt1 strain (SPY 50644) growth inhibition, stronger effect = higher value
# Procedure, shortened: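 Vehicle-normalised growth inhibition; strain wt1; compound exposure.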
# [3] = NCI Yeast Anticancer Drug Screen. Data for the rad50EPP+ strain (AID 151);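 further: 0% = growth of vehicle-treated control cultures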; details: S. cerevisiae rad50 mutant strain, stronger effect = higher value
# Procedure, shortened: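 Vehicle-normalised growth inhibition; rad50EPP+ yeast strain, altered in DNA damage repair, compound-treated.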
# [4] = NCI Yeast Anticancer Drug Screen. Data for the mgt1 strain (AID 153); details: S. cerevisiae mgt1 mutant growth inhibition, stronger effect = higher value
# Procedure, shortened: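 Vehicle-normalized growth inhibition is determined in mgt1 yeast, a strain selected for a defined alteration in DNA repair or cell cycle control.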
# [5] = NCI Yeast Anticancer Drug Screen. Data for the rad50 strain (AID 155);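 further: 0% = growth of vehicle-only cultures of the same strain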; details: S. cerevisiae rad50 strain growth inhibition, stronger effect = higher value
# Procedure, shortened: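 A DNA repair-deficient yeast mutant serves as the test organism; compound-induced growth inhibition is calculated against vehicle-treated cells.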
# [6] = NCI Yeast Anticancer Drug Screen. Data for the mec2-1 strain (AID 157); details: S. cerevisiae mec2-1 strain, stronger effect = higher value
# Procedure, shortened: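 Mutant yeast (mec2-1) grown with compound; growth inhibition relative to vehicle control reported.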
# [7] = NCI Yeast Anticancer Drug Screen. Data for the rad14 strain (AID 159);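 further: 0% = growth of vehicle-treated control cultures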; details: S. cerevisiae rad14 strain growth inhibition, stronger effect = higher value
# Procedure, shortened: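 Vehicle-treated cultures served as the baseline for growth inhibition of a DNA repair-mutant yeast strain exposed to each compound.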
# [8] = NCI Yeast Anticancer Drug Screen. Data for the sgs1 mgt1 strain (AID 161);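 further: 0% = growth of cultures given vehicle only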; details: S. cerevisiae sgs1 mgt1 strain, stronger effect = higher value
# Procedure, shortened: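 Growth of a repair-deficient yeast mutant was monitored after compound treatment and expressed as inhibition relative to vehicle-treated cultures.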
# [9] = NCI Yeast Anticancer Drug Screen. Data for the CLN2oe strain (AID 163);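 further: 0% = growth of vehicle-only control cultures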; details: S. cerevisiae CLN2oe strain, stronger effect = higher value
# Procedure, shortened: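 Compounds are applied to yeast harbouring a defined cell-cycle control change; reduced growth compared with vehicle-treated controls gives the value.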
# [10] = NCI Yeast Anticancer Drug Screen. Data for the cln2 rad14 strain (AID 165);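 further: 0% = growth equal to vehicle treated cultures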; details: S. cerevisiae cln2 rad14 strain, stronger effect = higher value
# Procedure, shortened: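 Readout is yeast growth inhibition versus vehicle-treated controls, using a strain with cln2 and rad14 alterations exposed to compound.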
# [11] = NCI Yeast Anticancer Drug Screen. Data for the bub3 strain (AID 167); details: S. cerevisiae bub3 mutant strain, stronger effect = higher value
# Procedure, shortened: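 Inhibition values come from growth of compound-treated mutant yeast normalised to vehicle-treated controls.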
# [12] = NCI Yeast Anticancer Drug Screen. Data for the wt2 strain (AID 169);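 further: 0% = growth of vehicle-treated yeast cultures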; details: S. cerevisiae wt2 strain growth inhibition, stronger effect = higher value
# Procedure, shortened: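 Against vehicle-treated controls, the growth of yeast exposed to each compound was compared, and the inhibition was recorded.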
# [13] = NCI Yeast Anticancer Drug Screen. Data for the mlh1 strain (AID 171);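 further: 0% = growth of vehicle-treated control cultures of the same strain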; details: S. cerevisiae mlh1 strain growth inhibition, stronger effect = higher value
# Procedure, shortened: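 Measured: yeast growth. Reference: vehicle-treated controls. Organism: strain with a defined alteration affecting DNA damage repair or cell cycle control, treated with compound.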
# [14] = NCI Yeast Anticancer Drug Screen. Data for the sgs1 strain (AID 173);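 further: 0% = growth of vehicle-only control cultures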; details: S. cerevisiae sgs1 mutant, stronger effect = higher value
# Procedure, shortened: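 Each compound was added to cultures of the altered yeast strain. Growth was recorded, and inhibition was derived by comparison with vehicle controls.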
# [15] = NCI Yeast Anticancer Drug Screen. Data for the mlh1 rad18 strain (AID 175); details: S. cerevisiae mlh1 rad18 strain growth inhibition, stronger effect = higher value
# Procedure, shortened: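 Genetically defined yeast (DNA repair-deficient) exposed to compounds; growth inhibition determined relative to vehicle.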
# [16] = NCI Yeast Anticancer Drug Screen. Data for the rad18 strain (AID 177); details: S. cerevisiae rad18 mutant growth inhibition, stronger effect = higher value
# Procedure, shortened: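 Vehicle-treated cultures served as the baseline for scoring compound-induced growth inhibition in DNA-repair-mutant yeast.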
# [17] = at 5.0 µM (retest, dose inferred, filed as 0.5)
# [18] = at 50.0 µM (retest, dose inferred, filed as 5.0)
compound,measurement,setting,value
O=C(O)C1C2CCC(C2)C1c1ccccc1 (stereo unspecified),growth inhibition,[1]; at 1.2 µM,-1%
same,growth inhibition,[1]; at 3.7 µM,-3%
same,growth inhibition,[1]; at 11.0 µM,-6%
same,growth inhibition,[1]; at 33.0 µM,-3%
same,growth inhibition,[1]; at 100.0 µM,20%
same,growth inhibition,[2]; at 1.2 µM,-1%
same,growth inhibition,[2]; at 3.7 µM,-2%
same,growth inhibition,[2]; at 11.0 µM,-4%
same,growth inhibition,[2]; at 33.0 µM,-1%
same,growth inhibition,[2]; at 100.0 µM,26%
same,growth inhibition,[3]; at 1.2 µM,-1%
same,growth inhibition,[3]; at 3.7 µM,-2%
same,growth inhibition,[3]; at 11.0 µM,-2%
same,growth inhibition,[3]; at 33.0 µM,-2%
same,growth inhibition,[3]; at 100.0 µM,-3%
same,growth inhibition,[4]; at 1.2 µM,-1%
same,growth inhibition,[4]; at 3.7 µM,-1%
same,growth inhibition,[4]; at 11.0 µM,-4%
same,growth inhibition,[4]; at 33.0 µM,-5%
same,growth inhibition,[4]; at 100.0 µM,31%
same,growth inhibition,[5]; at 1.2 µM,-10%
same,growth inhibition,[5]; at 3.7 µM,-51%
same,growth inhibition,[5]; [17],-2%
same,growth inhibition,[5]; at 11.0 µM,2%
same,growth inhibition,[5]; at 33.0 µM,-3%
same,growth inhibition,[5]; [18],10%
same,growth inhibition,[5]; at 50.0 µM,19.4%
same,growth inhibition,[5]; at 100.0 µM,34%
same,growth inhibition,[6]; at 1.2 µM,-1%
same,growth inhibition,[6]; at 3.7 µM,-4%
same,growth inhibition,[6]; [17],-8%
same,growth inhibition,[6]; at 11.0 µM,-7%
same,growth inhibition,[6]; at 33.0 µM,-1%
same,growth inhibition,[6]; [18],8%
same,growth inhibition,[6]; at 50.0 µM,14.4%
same,growth inhibition,[6]; at 100.0 µM,31%
same,growth inhibition,[7]; at 1.2 µM,0%
same,growth inhibition,[7]; at 3.7 µM,0%
same,growth inhibition,[7]; at 11.0 µM,-5%
same,growth inhibition,[7]; at 33.0 µM,-8%
same,growth inhibition,[7]; at 100.0 µM,13%
same,growth inhibition,[8]; [17],-2%
same,growth inhibition,[8]; [18],8%
same,growth inhibition,[8]; at 50.0 µM,10.2%
same,growth inhibition,[9]; at 1.2 µM,-7%
same,growth inhibition,[9]; at 3.7 µM,-10%
same,growth inhibition,[9]; at 11.0 µM,-6%
same,growth inhibition,[9]; at 33.0 µM,-1%
same,growth inhibition,[9]; at 100.0 µM,18%
same,growth inhibition,[10]; [17],-6%
same,growth inhibition,[10]; [18],8%
same,growth inhibition,[10]; at 50.0 µM,11%
same,growth inhibition,[11]; at 1.2 µM,-1%
same,growth inhibition,[11]; at 3.7 µM,11%
same,growth inhibition,[11]; [17],29%
same,growth inhibition,[11]; at 11.0 µM,36%
same,growth inhibition,[11]; at 33.0 µM,77% (active)
same,growth inhibition,[11]; [18],90% (active)
same,growth inhibition,[11]; at 50.0 µM,95% (active)
same,growth inhibition,[11]; at 100.0 µM,94% (active)
same,growth inhibition,[12]; at 1.2 µM,-1%
same,growth inhibition,[12]; at 3.7 µM,7%
same,growth inhibition,[12]; at 11.0 µM,-3%
same,growth inhibition,[12]; at 33.0 µM,0%
same,growth inhibition,[12]; at 100.0 µM,37%
same,growth inhibition,[13]; at 1.2 µM,-2%
same,growth inhibition,[13]; at 3.7 µM,-2%
same,growth inhibition,[13]; at 11.0 µM,-1%
same,growth inhibition,[13]; at 33.0 µM,-2%
same,growth inhibition,[13]; at 100.0 µM,31%
same,growth inhibition,[14]; at 1.2 µM,-2%
same,growth inhibition,[14]; at 3.7 µM,0%
same,growth inhibition,[14]; at 11.0 µM,3%
same,growth inhibition,[14]; at 33.0 µM,15%
same,growth inhibition,[14]; at 100.0 µM,66%
same,growth inhibition,[15]; [17],-1%
same,growth inhibition,[15]; [18],6%
same,growth inhibition,[15]; at 50.0 µM,20.1%
same,growth inhibition,[16]; at 1.2 µM,0%
same,growth inhibition,[16]; at 3.7 µM,-1%
same,growth inhibition,[16]; at 11.0 µM,-5%
same,growth inhibition,[16]; at 33.0 µM,1%
same,growth inhibition,[16]; at 100.0 µM,47%
COc1cc2ccccc2c2cc([N+](=O)[O-])oc12,growth inhibition,[1]; at 1.2 µM,82% (active)
same,growth inhibition,[1]; at 3.7 µM,88% (active)
same,growth inhibition,[1]; at 11.0 µM,91% (active)
same,growth inhibition,[1]; at 33.0 µM,91% (active)
same,growth inhibition,[1]; at 100.0 µM,91% (active)
same,growth inhibition,[2]; at 1.2 µM,4%
same,growth inhibition,[2]; at 3.7 µM,6%
same,growth inhibition,[2]; at 11.0 µM,15%
same,growth inhibition,[2]; at 33.0 µM,29%
same,growth inhibition,[2]; at 100.0 µM,36%
same,growth inhibition,[3]; at 1.2 µM,82% (active)
same,growth inhibition,[3]; at 3.7 µM,86% (active)
same,growth inhibition,[3]; at 11.0 µM,91% (active)
same,growth inhibition,[3]; at 33.0 µM,90% (active)
same,growth inhibition,[3]; at 100.0 µM,88% (active)
same,growth inhibition,[4]; at 1.2 µM,2%
same,growth inhibition,[4]; at 3.7 µM,11%
same,growth inhibition,[4]; at 11.0 µM,26%
same,growth inhibition,[4]; at 33.0 µM,43%
same,growth inhibition,[4]; at 100.0 µM,59%
same,growth inhibition,[5]; at 1.2 µM,79% (active)
same,growth inhibition,[5]; at 3.7 µM,88% (active)
same,growth inhibition,[5]; [17],75% (active)
same,growth inhibition,[5]; at 11.0 µM,92% (active)
same,growth inhibition,[5]; at 33.0 µM,91% (active)
same,growth inhibition,[5]; [18],76% (active)
same,growth inhibition,[5]; at 50.0 µM,78.2% (active)
same,growth inhibition,[5]; at 100.0 µM,88% (active)
same,growth inhibition,[6]; at 1.2 µM,23%
same,growth inhibition,[6]; at 3.7 µM,39%
same,growth inhibition,[6]; [17],45%
same,growth inhibition,[6]; at 11.0 µM,55%
same,growth inhibition,[6]; at 33.0 µM,65%
same,growth inhibition,[6]; [18],62%
same,growth inhibition,[6]; at 50.0 µM,53%
same,growth inhibition,[6]; at 100.0 µM,78% (active)
same,growth inhibition,[7]; at 1.2 µM,91% (active)
same,growth inhibition,[7]; at 3.7 µM,93% (active)
same,growth inhibition,[7]; at 11.0 µM,95% (active)
same,growth inhibition,[7]; at 33.0 µM,94% (active)
same,growth inhibition,[7]; at 100.0 µM,93% (active)
same,growth inhibition,[8]; [17],73% (active)
same,growth inhibition,[8]; [18],76% (active)
same,growth inhibition,[8]; at 50.0 µM,60.9%
same,growth inhibition,[9]; at 1.2 µM,-8%
same,growth inhibition,[9]; at 3.7 µM,-6%
same,growth inhibition,[9]; at 11.0 µM,4%
same,growth inhibition,[9]; at 33.0 µM,19%
same,growth inhibition,[9]; at 100.0 µM,24%
same,growth inhibition,[10]; [17],91% (active)
same,growth inhibition,[10]; [18],84% (active)
same,growth inhibition,[10]; at 50.0 µM,84.3% (active)
same,growth inhibition,[11]; at 1.2 µM,-21%
same,growth inhibition,[11]; at 3.7 µM,-21%
same,growth inhibition,[11]; [17],2%
same,growth inhibition,[11]; at 11.0 µM,-1%
same,growth inhibition,[11]; at 33.0 µM,5%
same,growth inhibition,[11]; [18],14%
same,growth inhibition,[11]; at 50.0 µM,3.55%
same,growth inhibition,[11]; at 100.0 µM,7%
same,growth inhibition,[12]; at 1.2 µM,5%
same,growth inhibition,[12]; at 3.7 µM,11%
same,growth inhibition,[12]; at 11.0 µM,23%
same,growth inhibition,[12]; at 33.0 µM,36%
same,growth inhibition,[12]; at 100.0 µM,51%
same,growth inhibition,[13]; at 1.2 µM,7%
same,growth inhibition,[13]; at 3.7 µM,10%
same,growth inhibition,[13]; at 11.0 µM,21%
same,growth inhibition,[13]; at 33.0 µM,41%
same,growth inhibition,[13]; at 100.0 µM,60%
same,growth inhibition,[15]; [17],89% (active)
same,growth inhibition,[15]; [18],88% (active)
same,growth inhibition,[15]; at 50.0 µM,88.3% (active)
same,growth inhibition,[16]; at 1.2 µM,96% (active)
same,growth inhibition,[16]; at 3.7 µM,96% (active)
same,growth inhibition,[16]; at 11.0 µM,95% (active)
same,growth inhibition,[16]; at 33.0 µM,94% (active)
same,growth inhibition,[16]; at 100.0 µM,88% (active)
